Measurements from PubChem BioAssay (NCATS).
“And” between values parts separate entries of the source, which are not always exact repeats. Identical values can stand only once. Inconclusive results are not listed. A call without a number means that no potency is given here. The source made the active and inactive calls. Unless noted, the call rests on the fitted dose curve; in most records, active means well fitted curve in the direction sought with a large enough effect; inconclusive means small, poorly fitted or top-dose-only effect, or another doubt; inactive means no such curve, though single readings can be large; an effect the other way counts as inactive or inconclusive.

How the values were obtained:
[1] = molecular target: Flap endonuclease 1 (Homo sapiens) (UniProt P39748); experiment: qHTS Validation Assay for the Inhibitors of Human Flap endonuclease 1 (FEN1) (AID 488816); further: potency means the concentration at half of the fitted maximal effect
Sequence of Flap endonuclease 1 (Homo sapiens) (P39748 whole entry, looked up): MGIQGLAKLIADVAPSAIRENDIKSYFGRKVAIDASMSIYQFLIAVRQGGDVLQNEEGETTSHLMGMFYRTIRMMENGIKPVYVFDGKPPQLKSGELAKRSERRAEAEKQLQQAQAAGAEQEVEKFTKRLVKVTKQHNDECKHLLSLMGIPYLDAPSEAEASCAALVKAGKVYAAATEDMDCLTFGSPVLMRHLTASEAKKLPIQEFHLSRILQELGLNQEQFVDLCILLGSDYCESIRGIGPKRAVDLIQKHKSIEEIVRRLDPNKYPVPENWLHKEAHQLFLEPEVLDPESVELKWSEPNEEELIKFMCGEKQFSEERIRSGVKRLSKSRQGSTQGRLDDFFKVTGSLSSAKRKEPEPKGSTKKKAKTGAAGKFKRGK
How it was run: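 qHTS format: compounds and 10 nM FEN1 incubated 15 min at room temperature before adding 50 nM substrate. Cleavage followed by reads at 0 and 15 min; normalized data fitted to a four-parameter Hill curve.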

[2] = molecular target: M-phase phosphoprotein 8 (Homo sapiens) (UniProt Q99549); experiment: qHTS Validation Assay for Inhibitors for MPP8 Chromodomain Interactions with Methylated Histone Tails (AID 488949); further: nearly all actives have a fitted effect of over 55% in size; further: potency means the concentration at half of the fitted maximal effect
Sequence of M-phase phosphoprotein 8 (Homo sapiens) (Q99549 whole entry, looked up): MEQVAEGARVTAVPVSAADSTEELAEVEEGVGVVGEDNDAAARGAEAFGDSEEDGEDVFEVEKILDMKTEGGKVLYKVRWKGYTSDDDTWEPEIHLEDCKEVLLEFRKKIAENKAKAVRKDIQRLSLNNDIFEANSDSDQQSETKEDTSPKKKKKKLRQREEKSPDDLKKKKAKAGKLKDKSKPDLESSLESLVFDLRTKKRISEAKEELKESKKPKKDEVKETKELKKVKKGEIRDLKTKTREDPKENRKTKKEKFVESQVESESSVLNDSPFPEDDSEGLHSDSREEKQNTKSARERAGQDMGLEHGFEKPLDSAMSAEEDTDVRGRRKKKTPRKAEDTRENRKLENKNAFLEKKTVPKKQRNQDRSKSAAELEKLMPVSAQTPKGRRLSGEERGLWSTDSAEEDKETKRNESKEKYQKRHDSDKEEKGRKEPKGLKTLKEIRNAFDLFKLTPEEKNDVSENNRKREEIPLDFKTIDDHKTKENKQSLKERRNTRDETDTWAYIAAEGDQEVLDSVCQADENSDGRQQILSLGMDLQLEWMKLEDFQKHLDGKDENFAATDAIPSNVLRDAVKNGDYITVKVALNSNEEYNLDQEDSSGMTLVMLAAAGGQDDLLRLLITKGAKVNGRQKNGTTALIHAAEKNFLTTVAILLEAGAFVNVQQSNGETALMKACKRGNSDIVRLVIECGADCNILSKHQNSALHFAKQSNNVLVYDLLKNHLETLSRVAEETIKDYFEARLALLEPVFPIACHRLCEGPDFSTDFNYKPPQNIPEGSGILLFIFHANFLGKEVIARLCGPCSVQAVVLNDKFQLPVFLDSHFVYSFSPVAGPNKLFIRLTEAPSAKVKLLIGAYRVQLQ
How it was run: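 AlphaScreen read-out: streptavidin donor and nickel chelate acceptor beads (final 10 ug/mL), 30 min in the dark at RT. Complex of 50 nM MPP8 and 50 nM b-H3(1-18)K9me3 peptide had been exposed to compounds for 30 min beforehand.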

[3] = molecular target: Chromobox protein homolog 1 (Homo sapiens) (UniProt P83916); experiment: qHTS Validation Assay for Inhibitors of HP1-beta Chromodomain Interactions with Methylated Histone Tails (AID 488953); further: nearly all actives have a fitted effect of over 50% in size; further: potency means the concentration at half of the fitted maximal effect
How it was run: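 Disruption of preformed HP1-beta:H3K9me3 peptide complexes (both 50 nM, PBS pH 7.4 with 0.01% Tween-20) is measured by AlphaScreen after 30 min compound exposure at room temperature, using streptavidin donor and nickel chelate acceptor beads at 10 ug/mL final.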

[4] = molecular target: Methanococcus maripaludis chaperonin (MmCpn) (UniProt Q6LX38); experiment: High-Throughput Screening for Modulators of Cytosolic Chaperonin Activity: MmCpn Primary Screen (AID 488978);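 further: 50 nM MmCpn enzyme hydrolysing 30 µM ATP at 37 °C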
Sequence of Methanococcus maripaludis chaperonin (MmCpn) (Q6LX38 1-543): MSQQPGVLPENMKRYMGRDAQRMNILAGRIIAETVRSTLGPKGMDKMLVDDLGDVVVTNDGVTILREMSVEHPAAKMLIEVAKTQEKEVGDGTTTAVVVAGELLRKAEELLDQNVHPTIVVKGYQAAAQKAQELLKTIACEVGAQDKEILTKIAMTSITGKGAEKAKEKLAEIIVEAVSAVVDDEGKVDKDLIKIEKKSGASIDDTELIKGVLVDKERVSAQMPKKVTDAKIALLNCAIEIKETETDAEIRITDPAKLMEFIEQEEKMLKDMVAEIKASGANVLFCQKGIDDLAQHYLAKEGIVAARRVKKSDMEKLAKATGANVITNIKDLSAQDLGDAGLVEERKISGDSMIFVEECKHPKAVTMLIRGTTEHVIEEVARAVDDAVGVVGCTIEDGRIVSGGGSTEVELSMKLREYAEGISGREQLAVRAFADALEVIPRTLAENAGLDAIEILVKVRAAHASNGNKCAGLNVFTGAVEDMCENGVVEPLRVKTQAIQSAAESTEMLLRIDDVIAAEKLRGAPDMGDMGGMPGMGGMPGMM
How it was run: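 ADP formation read by HTRF Transcreener, 665/590 nm emission after 320 nm excitation. Enzyme: archaeal chaperonin at 50 nM final; substrate ATP 30 uM final; 10 min, 37C, after 5 min compound preincubation at RT.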

[5] = molecular target: Transient receptor potential cation channel subfamily V member 1 (Homo sapiens) (UniProt Q8NER1); experiment: HTS Assay for Compounds that Act as Enhancers of the Vanilloid Receptor 1 (AID 488979)
How it was run: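 Calcium influx kinetics via Fluo-8 (480/520 nm) in TRPV1-expressing cells, 2000/well cultured overnight at 35.5C. Compound-alone read 3 min (agonist phase), followed by EC20 capsaicin challenge for 2 min (enhancer phase).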

[6] = molecular target: Thyrotropin receptor (Homo sapiens) (UniProt P16473); experiment: qHTS Assay for Antagonists of the Thyroid Stimulating Hormone Receptor (AID 488980); further: series mostly up to about 58 µM
How it was run: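 TSHR-HEK293 cells; 70 uM RO 20-1724 PDE inhibitor; compound + EC80 TSH (4 nM final); anti-cAMP cryptate antibody/cAMP-d2 in lysis buffer, 30 min RT; HTRF 665/620 nm read.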

[7] = molecular target: D(1A) dopamine receptor (Homo sapiens) (UniProt P21728); experiment: HTS Assay for Allosteric Agonists of the Human D1 Dopamine Receptor: Primary Screen for Agonists (AID 488981)
Sequence of D(1A) dopamine receptor (Homo sapiens) (P21728 whole entry, looked up): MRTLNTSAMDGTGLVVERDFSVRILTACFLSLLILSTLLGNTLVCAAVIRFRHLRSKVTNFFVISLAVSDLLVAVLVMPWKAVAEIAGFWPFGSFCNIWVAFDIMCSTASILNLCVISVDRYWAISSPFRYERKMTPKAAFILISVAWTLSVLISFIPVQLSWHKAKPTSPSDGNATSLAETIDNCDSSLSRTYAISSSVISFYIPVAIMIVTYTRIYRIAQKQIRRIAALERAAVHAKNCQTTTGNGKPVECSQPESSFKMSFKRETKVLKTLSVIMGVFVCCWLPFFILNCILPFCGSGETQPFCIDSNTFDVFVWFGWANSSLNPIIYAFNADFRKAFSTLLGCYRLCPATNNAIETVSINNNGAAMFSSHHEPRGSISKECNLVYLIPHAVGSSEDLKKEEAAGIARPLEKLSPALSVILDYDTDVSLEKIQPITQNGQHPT
How it was run: (§1)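 Calcium flux in an inducible, force-coupled HEK293 Trex D1 line (overnight at 30 C): agonist mode is the 180 s kinetic read after compound; potentiator mode is the following 180 s read after dopamine at EC20.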

[8] = molecular target: D(1A) dopamine receptor (Homo sapiens) (UniProt P21728); experiment: HTS Assay for Allosteric Agonists of the Human D1 Dopamine Receptor: Primary Screen for Antagonists (AID 488983);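 further: calcium flux response to an EC80 dopamine challenge measured with no-wash dye; nearly all actives have a fitted effect of over 65% in size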; further: potency means the concentration at half of the fitted maximal effect
How it was run: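 Kinetic fluorescence at 1 cycle/sec tracked intracellular calcium in force-coupled, tetracycline-inducible HEK293 T-REx D1 cells. Loss of response to an EC80 dopamine dose, given 180 s after compound, marked antagonists.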

[9] = molecular target: ATPase family AAA domain-containing protein 5 (Homo sapiens) (UniProt Q96QE3); experiment: Validation screen for small molecules that inhibit ELG1-dependent DNA repair in human embryonic kidney (HEK293T) cells expressing luciferase-tagged ELG1 (AID 493107);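 further: cells co-treated with the DNA-damaging agent 5-fluorouridine alongside compound; series mostly up to about 46 µM; inhibitors lower the ELG1-luciferase luminescence signal; nearly all actives have a fitted effect of over 70% in size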
Sequence of ATPase family AAA domain-containing protein 5 (Homo sapiens) (Q96QE3 whole entry, looked up, the tested form may be a part): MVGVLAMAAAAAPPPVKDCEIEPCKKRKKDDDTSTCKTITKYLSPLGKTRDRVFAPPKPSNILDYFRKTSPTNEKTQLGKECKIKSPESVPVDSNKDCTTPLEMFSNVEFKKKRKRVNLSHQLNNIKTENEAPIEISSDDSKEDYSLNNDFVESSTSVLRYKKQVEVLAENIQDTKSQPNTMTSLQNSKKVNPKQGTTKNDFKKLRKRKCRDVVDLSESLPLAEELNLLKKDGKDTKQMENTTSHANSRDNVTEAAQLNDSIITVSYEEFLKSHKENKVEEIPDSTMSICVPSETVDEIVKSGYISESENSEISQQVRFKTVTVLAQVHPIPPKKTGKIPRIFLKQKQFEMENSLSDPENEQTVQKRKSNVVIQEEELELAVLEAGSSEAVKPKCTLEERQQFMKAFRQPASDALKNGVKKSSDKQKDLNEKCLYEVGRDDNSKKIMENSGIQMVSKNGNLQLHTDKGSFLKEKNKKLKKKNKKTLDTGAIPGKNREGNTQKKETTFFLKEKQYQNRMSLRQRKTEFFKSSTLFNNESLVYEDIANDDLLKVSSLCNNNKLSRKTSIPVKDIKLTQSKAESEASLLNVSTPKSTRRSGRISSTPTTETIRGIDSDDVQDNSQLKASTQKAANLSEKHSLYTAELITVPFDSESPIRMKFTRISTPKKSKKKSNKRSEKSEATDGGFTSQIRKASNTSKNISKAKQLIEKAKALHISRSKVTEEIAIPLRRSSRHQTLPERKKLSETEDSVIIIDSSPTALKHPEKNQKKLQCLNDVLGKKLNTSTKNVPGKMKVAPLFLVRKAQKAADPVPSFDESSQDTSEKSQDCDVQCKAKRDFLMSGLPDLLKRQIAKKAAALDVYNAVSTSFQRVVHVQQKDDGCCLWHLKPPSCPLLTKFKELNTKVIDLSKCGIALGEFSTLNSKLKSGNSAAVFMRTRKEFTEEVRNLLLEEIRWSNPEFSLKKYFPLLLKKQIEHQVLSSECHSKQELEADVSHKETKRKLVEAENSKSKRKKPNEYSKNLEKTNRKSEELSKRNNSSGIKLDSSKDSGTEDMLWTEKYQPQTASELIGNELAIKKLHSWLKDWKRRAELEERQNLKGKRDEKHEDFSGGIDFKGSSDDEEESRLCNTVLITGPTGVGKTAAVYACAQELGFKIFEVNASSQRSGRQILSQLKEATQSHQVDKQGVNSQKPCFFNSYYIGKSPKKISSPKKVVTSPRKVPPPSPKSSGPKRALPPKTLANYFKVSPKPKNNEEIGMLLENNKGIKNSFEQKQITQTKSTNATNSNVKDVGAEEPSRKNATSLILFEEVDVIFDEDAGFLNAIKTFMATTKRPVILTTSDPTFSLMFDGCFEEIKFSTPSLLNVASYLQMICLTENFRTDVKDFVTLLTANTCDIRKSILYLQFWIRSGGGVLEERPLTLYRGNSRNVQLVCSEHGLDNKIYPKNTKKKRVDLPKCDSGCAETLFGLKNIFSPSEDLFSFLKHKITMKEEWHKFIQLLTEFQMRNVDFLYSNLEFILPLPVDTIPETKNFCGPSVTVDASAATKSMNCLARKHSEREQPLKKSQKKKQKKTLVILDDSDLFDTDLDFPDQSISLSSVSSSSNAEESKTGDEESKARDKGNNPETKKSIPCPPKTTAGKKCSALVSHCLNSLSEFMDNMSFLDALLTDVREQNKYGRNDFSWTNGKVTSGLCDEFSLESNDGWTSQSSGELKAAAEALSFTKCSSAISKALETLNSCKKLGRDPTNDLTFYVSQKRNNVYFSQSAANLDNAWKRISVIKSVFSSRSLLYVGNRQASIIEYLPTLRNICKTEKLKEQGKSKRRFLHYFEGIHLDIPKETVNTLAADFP
How it was run: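 Cells are dispensed in 1536-well format, then 5-fluorouridine and compound are pinned in. After a 16 hr incubation at 37 °C and 5% CO2, ONE-Glo is added and luciferase measured on a CCD imager.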

[10] = molecular target: Thyrotropin-releasing hormone receptor (Homo sapiens) (UniProt P34981); experiment: qHTS for Small Molecule Agonists and Allosteric Enhancers of Human TRH Receptor: Validation Screen for Agonists (AID 493127;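 active means calcium activation more than 3 SD above the typical response in the agonist read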;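 further: intracellular calcium rise by fluo-8 fluorescence before TRH EC20 addition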); conditions: TRH receptor agonist cell assay; at 2 µM; stronger effect = higher value
Sequence of Thyrotropin-releasing hormone receptor (Homo sapiens) (P34981 whole entry, looked up): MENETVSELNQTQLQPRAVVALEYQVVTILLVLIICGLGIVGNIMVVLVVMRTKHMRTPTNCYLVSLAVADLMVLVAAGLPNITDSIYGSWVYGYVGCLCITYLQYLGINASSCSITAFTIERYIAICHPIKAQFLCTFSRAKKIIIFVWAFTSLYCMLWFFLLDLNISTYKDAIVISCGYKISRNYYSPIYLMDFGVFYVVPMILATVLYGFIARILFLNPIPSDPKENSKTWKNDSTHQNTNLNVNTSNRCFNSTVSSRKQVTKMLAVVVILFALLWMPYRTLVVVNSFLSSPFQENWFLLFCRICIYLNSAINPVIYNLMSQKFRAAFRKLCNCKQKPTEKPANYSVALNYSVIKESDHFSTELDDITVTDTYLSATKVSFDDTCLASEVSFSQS
How it was run: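 Compounds are added by online pintool to dye-loaded TRHR cells while fluorescence is recorded every second. A rise in calcium signal during the agonist read marks activation; a later 10 nM TRH addition (EC20) serves the separate enhancer mode.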

[11] = Nrf2 qHTS screen for inhibitors: Validation (AID 493153; active means well fitted inhibition curve with a large enough effect in the main read-out, with a control signal flat, not every such curve was filed as active); conditions: Potency: luciferase luminescence; viability change: measured here: cytotoxicity max response
How it was run: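 A549 ARE_Fluc, 5% FBS OPTI-MEM; cpd titration, 18-24 h, 37°C/5% CO2. Read 1: CellTiter-Fluor (Ex 405/Em 525), cytotox. Read 2: luciferase lum, Nrf2 activity.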

[12] = molecular target: Galactokinase (Homo sapiens) (UniProt P51570); experiment: qHTS Validation Assay for Inhibitors of Human Galactokinase (GALK) (AID 493189)
Sequence of Galactokinase (Homo sapiens) (P51570 whole entry, looked up): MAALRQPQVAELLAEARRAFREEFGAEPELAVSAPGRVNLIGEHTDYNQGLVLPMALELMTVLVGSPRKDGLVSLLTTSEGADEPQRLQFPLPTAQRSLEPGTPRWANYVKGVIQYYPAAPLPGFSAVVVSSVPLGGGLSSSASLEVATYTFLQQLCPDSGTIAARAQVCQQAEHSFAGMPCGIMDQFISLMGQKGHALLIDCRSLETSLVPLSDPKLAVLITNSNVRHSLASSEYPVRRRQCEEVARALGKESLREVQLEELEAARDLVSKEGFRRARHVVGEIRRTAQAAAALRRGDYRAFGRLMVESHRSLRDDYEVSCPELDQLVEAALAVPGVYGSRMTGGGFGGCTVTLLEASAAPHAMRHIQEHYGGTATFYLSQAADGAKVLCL
How it was run: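 Luminescence from leftover ATP (Kinase-Glo Plus, 10 min) served as read-out after a 1 h room-temperature reaction of 5 nM GALK, 100 uM galactose and 35 uM ATP at pH8.0.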

[13] = Validation screen for small molecules that induce DNA re-replication in SW480 colon adenocarcinoma cells (AID 504364)
How it was run: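 Image-based qHTS: compounds were incubated with SW480 cells for 48 hr, nuclei stained with Hoechst, and per-nucleus fluorescence intensity scanned to flag cells with excess DNA content.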

[14] = molecular target: Peptidyl-prolyl cis-trans isomerase NIMA-interacting 1 (Homo sapiens) (UniProt Q13526); experiment: qHTS Validation Assay to Find Inhibitors of Pin1 (AID 504536; active means well fitted inhibition curve with a large enough effect in the polarisation, with a control signal flat, not every such curve was filed as active; the % refers to the polarisation; further: potency means the concentration at half of the fitted maximal effect)
Sequence of Peptidyl-prolyl cis-trans isomerase NIMA-interacting 1 (Homo sapiens) (Q13526 whole entry, looked up): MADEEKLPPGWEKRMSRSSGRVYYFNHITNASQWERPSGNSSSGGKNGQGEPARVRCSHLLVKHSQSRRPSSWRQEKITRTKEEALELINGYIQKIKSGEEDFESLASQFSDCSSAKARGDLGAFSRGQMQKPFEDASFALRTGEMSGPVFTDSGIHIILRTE
How it was run: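 Fluorescence polarization competition: compounds (titration) displace HiFluor-488-labeled Pin1-1b peptide from Pin1 (0.3 uM final) in pH 7.5 HEPES buffer with DTT, 10 min at room temperature; %Activity normalized to no-enzyme wells, curves fitted.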

[15] = molecular target: Phosphoglycerate kinase, glycosomal (Trypanosoma brucei brucei) (UniProt P07378); experiment: qHTS Validation Assay to Find Inhibitors of Phosphoglycerate Kinase (AID 504547); further: potency means the concentration at half of the fitted maximal effect
How it was run: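 Luminescence end-point (Kinase-Glo Plus, 10 min) after a 60 min room-temperature coupled reaction. GAPDH at 100nM final supplies 1,3-BPG to PGK. Buffer: 100mM TEA pH 7.6, 5mM MgCl2, 0.01% Tween-20. Wells lacking PGK served as controls.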

[16] = molecular target: D(1A) dopamine receptor (Homo sapiens) (UniProt P21728); experiment: HTS Assay for Allosteric Agonists of the Human D1 Dopamine Receptor: Primary Screen for Potentiators (AID 488982)
How it was run: as §1

[17] = Validation screen for small molecules that induce genotoxicity in human embryonic kidney (HEK293T) cells expressing luciferase-tagged ELG1 (AID 493106)
How it was run: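 Cells were dispensed at 2,000 per well, then 23 nL compound or DMSO was pinned in. After 16 hr at 37 °C and 5% CO2, ONE-Glo reagent was added. Luciferase activity was measured following 30 min at room temperature.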

[18] = qHTS for Inhibitors of Cell Surface uPA Generation: Validation Assay (AID 493164);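 further: RAW 264.7 macrophage cells exposed to compound for 18 h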
How it was run: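 ATP-Lite luminescence read-out: ATP remains high when uPA activity-dependent LF translocation into the cytoplasm is blocked. RAW 264.7 cells, 18 h compound exposure at 37 C; 7-point titration, 2.45 nM to 38.3 uM final.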

With `CN1CCc2cccc(Cl)c2CC1` as the compound, how does the Potency [1] read?
Its Potency is “inactive”.

And the Potency [2]?
The Potency was “inactive”.

And the Potency [3]?
Its Potency is “inactive”.

And the outcome [4]?
Its outcome is “inactive”.

And the outcome [5]?
The outcome was “inactive”.

And the outcome [6]?
The outcome was “inactive”.

What about the Potency [7] of the same compound?
The Potency was “inactive”.

And the Potency [8]?
Its Potency is 2.51 µM (active).

What about the Potency [9] of the same compound?
Its Potency is “inactive”.

What about the activation [10] of the same compound?
The activation was 1.31% (inactive).

What about the Potency [11] of the same compound?
The Potency was “inactive”.

And the viability change [11]?
The viability change was 2.9%.

And the outcome [12]?
Its outcome is “inactive”.

What about the Potency [13] of the same compound?
Its Potency is “inactive”.

And the Potency [14]?
Its Potency is “inactive”.

And the Potency [15]?
The Potency was “inactive”.

What does the source list for `CN(N=O)c1ccc(O)c(O)c1`?
Potency [1]: 2.67 µM (active); Potency [2]: 2.51 µM (active) and 2.38 µM (active); Potency [3]: 1.58 µM (active); outcome [4]: inactive; outcome [5]: inactive; outcome [6]: inactive; Potency [7]: inactive; Potency [16]: inactive; Potency [8]: inactive; Potency [9]: inactive; activation [10]: -0.438% (inactive); Potency [11]: inactive; viability change [11]: 0.531%; outcome [12]: inactive; Potency [13]: inactive; Potency [14]: 4.78 µM (active); Potency [15]: 6.01 µM (active)

For `CCCN(CCC)CCc1c[nH]c2ccc(C(N)=O)cc12`, which Potency [1] is on record?
Its Potency is “inactive”.

And the Potency [2]?
Its Potency is “inactive”.

And the Potency [3]?
The Potency was “inactive”.

What about the outcome [4] of the same compound?
The outcome was “inactive”.

And the outcome [5]?
The outcome was “inactive”.

And the outcome [6]?
The outcome was “inactive”.

And the Potency [7]?
The Potency was “inactive”.

And the Potency [8]?
The Potency was “inactive”.

What about the Potency [17] of the same compound?
The Potency was “inactive”.

And the activation [10]?
The activation was 0% (inactive).

And the Potency [11]?
Its Potency is “inactive”.

And the viability change [11]?
The viability change was 1.24%.

What about the outcome [18] of the same compound?
The outcome was “inactive”.

And the outcome [12]?
The outcome was “inactive”.

What about the Potency [13] of the same compound?
Its Potency is “inactive”.

What about the Potency [14] of the same compound?
Its Potency is “inactive”.

And the Potency [15]?
The Potency was “inactive”.

What does the source list for `CCCN(CCC)C1Cc2cc(OC)c(OC)cc2C1`?
Potency [1]: inactive; Potency [2]: inactive; Potency [3]: inactive; outcome [4]: inactive; outcome [5]: inactive; outcome [6]: inactive; Potency [7]: inactive; Potency [16]: inactive; Potency [8]: inactive; Potency [9]: inactive; activation [10]: -2.94% (inactive); Potency [11]: inactive; viability change [11]: 11.4%; outcome [12]: inactive; Potency [13]: inactive; Potency [14]: inactive; Potency [15]: inactive

For `CC(C)(C)c1cc(C=C(C#N)C#N)cc(C(C)(C)C)c1O`, which Potency [1] is on record?
Its Potency is “inactive”.

What about the Potency [2] of the same compound?
The Potency was 10 µM (active).

And the Potency [3]?
The Potency was 7.94 µM (active).

And the outcome [4]?
The outcome was “inactive”.

What about the outcome [5] of the same compound?
The outcome was “inactive”.

And the outcome [6]?
The outcome was “inactive”.

And the Potency [7]?
The Potency was “inactive”.

And the Potency [16]?
The Potency was “inactive”.

And the activation [10]?
Its activation is 0.125% (inactive).

And the outcome [18]?
The outcome was “inactive”.

What about the outcome [12] of the same compound?
The outcome was “inactive”.

And the Potency [14]?
The Potency was “inactive”.

And the Potency [15]?
Its Potency is “inactive”.

Which Potency [1] does the source give for `NCCc1ccc(S(=O)(=O)F)cc1` here?
Its Potency is “inactive”.

And the Potency [2]?
Its Potency is “inactive”.

What about the Potency [3] of the same compound?
Its Potency is “inactive”.

What about the outcome [4] of the same compound?
The outcome was “inactive”.

What about the outcome [5] of the same compound?
The outcome was “inactive”.

And the outcome [6]?
The outcome was “inactive”.

And the Potency [7]?
The Potency was “inactive”.

And the Potency [8]?
The Potency was “inactive”.

And the activation [10]?
The activation was 1.25% (inactive).

What about the Potency [11] of the same compound?
Its Potency is “inactive”.

And the viability change [11]?
Its viability change is -2.23%.

And the outcome [12]?
Its outcome is “inactive”.

What about the Potency [13] of the same compound?
Its Potency is “inactive”.

And the Potency [14]?
The Potency was “inactive”.

And the Potency [15]?
Its Potency is “inactive”.

With `CP(=O)(O)C1=CCNCC1` as the compound, how does the Potency [1] read?
The Potency was “inactive”.

What about the Potency [2] of the same compound?
Its Potency is “inactive”.

And the Potency [3]?
Its Potency is “inactive”.

And the outcome [4]?
Its outcome is “inactive”.

What about the outcome [5] of the same compound?
The outcome was “inactive”.

And the outcome [6]?
Its outcome is “inactive”.

What about the Potency [7] of the same compound?
The Potency was “inactive”.

What about the Potency [8] of the same compound?
Its Potency is “inactive”.

And the Potency [17]?
Its Potency is “inactive”.

And the activation [10]?
Its activation is 0.188% (inactive).

What about the Potency [11] of the same compound?
The Potency was “inactive”.

And the viability change [11]?
Its viability change is -3.56%.

And the outcome [18]?
The outcome was “inactive”.

What about the outcome [12] of the same compound?
The outcome was “inactive”.

And the Potency [13]?
The Potency was “inactive”.

What about the Potency [14] of the same compound?
The Potency was “inactive”.

And the Potency [15]?
The Potency was “inactive”.

Which results are given for `CCCN(CCC)CCc1ccc(O)c(O)c1`?
Potency [1]: inactive; Potency [2]: inactive; Potency [3]: inactive; outcome [4]: inactive; outcome [5]: inactive; outcome [6]: inactive; Potency [7]: inactive; Potency [16]: inactive; Potency [8]: 1.78 µM (active); Potency [17]: inactive; Potency [9]: inactive; activation [10]: -3.94% (inactive); Potency [11]: inactive; viability change [11]: -6.78%; outcome [12]: inactive; Potency [13]: inactive; Potency [14]: inactive; Potency [15]: inactive
